Results on eight compounds are retold here after PubChem BioAssay (NCI).

About 83,000 compounds went through this panel and 20% of them were active in at least one assay; those are over-represented in the sample as a whole.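 Assay: single dose, 48 h. Readout: percent growth (0 = no net growth; negative = cell death). Active: <10.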 Values without a mark were called inactive. Activity calls are given as the source filed them.

What all share (experiment): NCI-60 one-dose screen, 48 h (100 = growth as untreated, 0 = no growth, -100 = all killed)
Common to all, as to settings: 10 µM unless noted

For experiment [1], the system named is NCI-H23 lung.
For experiment [2], the system named is NCI-H322M lung.
Experiment [3] concerns HOP-62 NSCLC.
Experiment [4] relates to NCI-H460 lung.
In experiment [5] the test system is HOP-92 NSCLC.
Experiment [6] relates to NCI-H522 lung.
Experiment [7] relates to A549/ATCC NSCLC.
Experiment [8] relates to 786-0 renal.
Experiment [9] concerns COLO 205 colon.
Experiment [10] relates to DU-145 prostate.
Experiment [11] concerns K-562 leukemia.
Experiment [12] deals with MALME-3M melanoma.
Experiment [13] relates to MDA-MB-231 breast.
Experiment [14] has as its system RXF 393 renal.
The test system of experiment [15] is SF-268 CNS.
The test system of experiment [16] is SF-295 CNS.
Experiment [17] relates to SF-539 CNS.
Experiment [18] relates to UACC-257 melanoma.
Experiment [19] has as its system M14 melanoma.

Take `COc1ccc2c(c1)OC13Oc4cc(OC)ccc4C=C1CCCCC3=C2`: the growth was 91.6% in experiment [1]; 105% in experiment [2]; 99.3% in experiment [3]; 94.4% in experiment [4]; 80.7% in [5]; 66.2% in [6]. Moreover, the growth in experiment [7] was 73.8%; in experiment [8] it was 87.2%; in experiment [9] it was 101%; in experiment [10], 104%; in [11] it was 88.7%; in experiment [12], 97.9%. Further, the growth in [13] is 93.8%; in experiment [14], 87.5%; in experiment [15], 90.7%; in [16], 96.8%; in experiment [17] it was 98.4%; in experiment [18] it was 78.6%. For the same compound, in experiment [19], the growth was 90.4%.

For the compound `Cc1c(Cl)cccc1NC(=O)c1sc2nc3c(cc2c1N)CN(Cc1ccccc1)CC3`, the growth in [1] was 66.1%; in experiment [2], 73.1%; in [3] it was 38.4%; in [4], 22%; in experiment [5], 51.8%; in experiment [6] it was 0.814% (active). For the same compound, the growth was 58.6% in experiment [7]; 42.9% in experiment [8]; 51.5% in experiment [9]; 30.5% in [10]; 10% in experiment [11]; 49.5% in experiment [12]. In addition, the growth in experiment [13] was 86.3%; in experiment [14], 68.8%; in [15], 42.3%; in [16], 21.8%; in [17] it was 39.3%; in [18], 63.6%. In addition, the growth in experiment [19] is 26.8%.

Turning to `C=C(C)[C@@H]1CC[C@]2(C(N)=O)CC[C@]3(C)[C@H](CC[C@@H]4[C@@]5(C)CCCNC(C)(C)[C@@H]5CC[C@]43C)[C@@H]12`, the growth in experiment [1] is 76.4%; in [2], 101%; in experiment [3] it was 91.4%; in [4] it was 64%; in [5], 65.4%; in experiment [6] it was 84.4%. Further, the growth in experiment [7] is 65%; in [8], 87.2%; in [9], 69.3%; in experiment [10] it was 92.4%; in experiment [11], 7.26% (active); in experiment [12], 75%. Moreover, the growth was 62.4% in experiment [13]; 72.4% in experiment [14]; 85.8% in [15]; 80.9% in [16]; 65.4% in experiment [17]; 57.6% in [18]. In experiment [19], the growth was 86.8%.

`NC(=O)C(O)(c1ccccc1)c1ccccc1`: the growth was 101% in [1]; 105% in [2]; 91.6% in experiment [3]; 83.2% in [5]; 84.2% in experiment [6]; 91% in [7]. Further, the growth in experiment [8] was 102%; in [9] it was 115%; in experiment [10], 105%; in [11], 99.6%; in [12], 113%; in [13], 108%. Further, the growth in experiment [14] was 123%; in experiment [15], 110%; in [16], 99.7%; in experiment [17], 103%; in [18], 91.8%; in experiment [19], 97.1%.

For the compound `OCCNc1nc(NCCO)nc(Nc2ccc(C3=NN(c4cc(Cl)cc(Cl)c4)C(c4ccccc4)C3)cc2)n1` (stereo unspecified), the growth in experiment [1] is 50.1%; in experiment [2], 57.6%; in experiment [3], 29.1%; in [4] it was 23.7%; in experiment [5], 72.1%; in [6], 48.1%. The growth in [7] is 35.9%; in experiment [8], 40.3%; in experiment [9] it was 34.4%; in experiment [10] it was 45.8%; in experiment [11], 18.4%; in experiment [12], 59.2%. In addition, the growth is 42.1% in experiment [13]; 11% in experiment [14]; 50.8% in [15]; 10% in [16]; 38% in experiment [17]; 91.2% in experiment [18]. Besides, in experiment [19], the growth was 46.2%.

On to `COc1ccc(N(C)c2nc(Cl)nc3ccn(C)c23)cc1`, for which the growth in experiment [1] was 27%; in experiment [2], 49%; in experiment [3] it was 17.7%; in experiment [4], 2.4% (active); in [5], 5.65% (active); in experiment [6] it was -36% (active). The growth in experiment [7] is 10.7%; in [8] it was 12.6%; in experiment [9], -71.1% (active); in experiment [10], 2.61% (active); in [11], 7.28% (active); in experiment [12], 84.8%. In addition, the growth is 0.175% (active) in experiment [13]; 48.3% in [14]; 24.3% in experiment [15]; 15.5% in [16]; -32% (active) in [17]; 49.6% in [18]. The growth in experiment [19] is -0.998% (active).

With `COc1ccc2nc3nc4ccc[nH]c4cc3c2c1`, the growth in experiment [1] was 73.9%; in experiment [2], 87.6%; in experiment [3], 87.9%; in experiment [4], 73.7%; in [5], 122%; in experiment [6], 84.4%. For the same compound, the growth in [7] is 91.2%; in [8] it was 86.2%; in experiment [9], 97.9%; in experiment [10], 88.3%; in [11], 99.6%; in [12] it was 90%. Besides, the growth in experiment [13] is 98%; in experiment [14], 101%; in experiment [15], 84.5%; in experiment [16], 112%; in experiment [17], 94%; in [18], 115%. The growth in experiment [19] was 101%.

On to `S=C(Nc1ccccc1)c1ccccn1`, for which the growth in experiment [1] is 87.5%; in experiment [2], 101%; in experiment [3] it was 75.2%; in [4], 100%; in experiment [5] it was 84.6%; in experiment [6], 74.4%. Besides, the growth was 91.7% in experiment [7]; 96.5% in [8]; 67.9% in [9]; 120% in experiment [10]; 99.7% in experiment [11]; 114% in experiment [12]. For the same compound, the growth was 102% in experiment [13]; 128% in [14]; 105% in [15]; 114% in experiment [16]; 91.1% in [17]; 31.3% in experiment [18]. Moreover, the growth in experiment [19] was 90.6%.
